Most compounds without a hit are left out; they make up all but 2.3% or so of the library.
Bcl-xL primary = blocks human Bcl-xL binding to Bim BH3 peptide; Q07817; GST-Bcl-xL / FITC-Bim BH3 peptide fluorescence polarization; inhibition, % at 10.9 µM; actives 0.7% (n = 320,000); AID 2129;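 active = inhibition above the mean of all tested compounds plus 3 SD, cutoff set per campaign, cut at about 30% in these data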;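 also: 0% = DMSO wells and 100% = unlabeled Bim-BH3 peptide competitor; inhibitors lower millipolarization by displacing the labeled peptide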
Target sequence (Q07817 whole entry, looked up): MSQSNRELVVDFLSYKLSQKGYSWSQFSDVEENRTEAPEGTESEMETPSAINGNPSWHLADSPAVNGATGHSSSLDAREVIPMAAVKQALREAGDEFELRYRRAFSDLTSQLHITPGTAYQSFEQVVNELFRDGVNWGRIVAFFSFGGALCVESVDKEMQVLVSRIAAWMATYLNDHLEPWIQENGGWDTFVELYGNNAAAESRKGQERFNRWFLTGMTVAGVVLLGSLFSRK
Mcl1-Bid inh = Mcl-1/Bid interaction inhibition. Q07820. TR-FRET Mcl-1/Bid-Dy647 peptide binding, 1536-well. inhibition, % at 21.7 µM. actives 0.97% (n = 220,000). AID 1021;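 active = compounds that cut the binding signal by more than half at the single screening dose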;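 also: His-tagged Mcl-1 with europium anti-His antibody binding Bid BH3 peptide; 0% = Mcl-1 plus peptide wells and 100% = peptide-only wells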
Target sequence (Q07820 whole entry, looked up): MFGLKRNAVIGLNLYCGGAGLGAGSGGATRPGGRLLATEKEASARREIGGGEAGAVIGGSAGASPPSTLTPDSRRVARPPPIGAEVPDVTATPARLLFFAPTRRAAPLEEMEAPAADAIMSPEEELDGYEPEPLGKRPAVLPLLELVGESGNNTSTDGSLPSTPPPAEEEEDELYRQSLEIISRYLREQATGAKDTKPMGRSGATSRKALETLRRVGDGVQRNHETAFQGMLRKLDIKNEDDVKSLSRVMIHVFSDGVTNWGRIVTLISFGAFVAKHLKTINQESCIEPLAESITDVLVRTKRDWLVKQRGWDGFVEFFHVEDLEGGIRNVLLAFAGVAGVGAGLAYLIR
Bim-Mcl-1 = human Bim-Mcl-1 interaction inhibition. inhibition, % at 10 µM. Q07820. actives 0.1% (n = 190,000). Bead-based flow cytometry, Bim peptide-Mcl-1 binding; in the data active = inhibition above about 40%;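 also: 0% = no compound tracer wells and 100% = peptide blocker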
GLD-1 RNA inh = GLD-1-TGE RNA interaction inhibition (C. elegans). Q17339. purified GLD-1 + fluorescein TGE RNA, fluorescence polarization. inhibition, % at 5.96 µM. actives 0.44% (n = 320,000). AID 2280;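 active = percent inhibition above a per-plate cutoff, the plate mean of test compounds plus 3 SD, cut at about 30% in these data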;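 also: 0% = DMSO wells with GLD-1 and probe and 100% = wells lacking GLD-1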
MCL1 BIM primary = inhibitors of human MCL1 binding to BIM-BH3 peptide; inhibition, % at 10.9 µM; actives 0.68% (n = 320,000); Q07820; GST-MCL1 / FITC-Bim-BH3 fluorescence polarization;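 active = inhibition above the mean inhibition of all tested compounds plus 3 SD, set per campaign, cut at about 40% in these data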;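 also: 0% = DMSO wells and 100% = unlabeled Bim-BH3 peptide control; higher means more loss of mP so more displacement of Bim peptide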
Mcl1-Noxa inh = Mcl-1/Noxa interaction inhibition; TR-FRET Mcl-1/Noxa peptide binding, 2 h; inhibition, % at 21.7 µM; actives 1.5% (n = 220,000);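 active = compounds that cut the protein-peptide binding signal by more than 50% relative to plate controls in a single-dose test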;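 also: His-tagged Mcl-1 with rhodamine Noxa BH3 peptide and terbium anti-His antibody; 0% = Mcl-1 plus Noxa peptide wells and 100% = peptide-only wells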
BCLXL inh confirm = Bcl-xL (human) inhibition, MCL1 counter-screen confirmation. shares compounds with MCL1 BIM primary. GST-Bcl-xL / FITC-Bim BH3 peptide FP binding. inhibition, % at 10.9 µM. actives 54% (n = 1,700). AID 2166;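 active = inhibition above a cutoff equal to the mean inhibition of all tested compounds plus 3 SD, cut at about 30% in these data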;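 also: 0% = DMSO wells and 100% = unlabeled Bim BH3 control peptide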
MCL1 inh confirm = confirmation of human MCL1 and BIM-BH3 interaction inhibitors; actives 61% (n = 1,700); inhibition, % at 10.9 µM; GST-MCL1 / FITC-Bim-BH3 fluorescence polarization; AID 2168; shares compounds with MCL1 BIM primary;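 active = inhibition above the average of all tested compounds plus 3 SD, cut at about 40% in these data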;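 also: 0% = DMSO wells and 100% = unlabeled Bim-BH3 control peptide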
* hit, by the source's call; nt = no result shown; + = active, no number.

SMILES	Bcl-xL primary	Mcl1-Bid inh	Bim-Mcl-1	GLD-1 RNA inh	MCL1 BIM primary	Mcl1-Noxa inh	BCLXL inh confirm	MCL1 inh confirm
Cc1c(O)c2c3c(cccc3c1O)C(=O)N(c1ccccc1)C2=O	91*	-6	-3	82*	98*	-9	92*	105*
CCOc1ccc(S(=O)(=O)Nc2nc3ccccc3nc2-n2ccc(=NC(=O)c3cccs3)cc2)cc1	-3	-84	-1	2	2	-132	nt	nt
Cc1noc(C)c1CSc1ccccc1C(=O)N(C)CC(=O)Nc1cccc(F)c1	-1	nt	nt	0	5	nt	nt	nt
CCCNC(=O)c1c(N)n(-c2cccc(OC)c2)c2nc3ccccc3nc12	2	-1	0	6	6	16	nt	nt
O=c1oc2ccccc2c2oc3cc(O)c(O)cc3c12	29	-95	nt	1	71*	98*	34*	74*
N#CC1=C(N)C(C#N)(C#N)[C@H](c2ccoc2)[C@H]2CN(Cc3ccccc3)CC=C12	114*	-34	-3	75*	125*	20	106*	120*
O=C(Nc1ccc2[nH]c(=S)sc2c1)c1ccccc1	-6	-31	-10	-8	0	43	nt	nt
Cc1c(Br)c(O)c(Br)c2sc(=O)oc12	36*	-11	nt	3	79*	51*	20	49*
Cc1ccc(S(=O)(=O)N2CCCCC2)cc1NC(=O)CCc1nc2ccccc2c(=O)[nH]1	22	nt	nt	11	15	nt	nt	nt
COc1ccc(C(=O)OCC(=O)Nc2ncc([N+](=O)[O-])s2)cc1OC	23	nt	nt	-2	74*	nt	28	58*
COc1ccc(C2OC34CCCCC3C(C#N)(C#N)C2(C#N)C(=N)O4)cc1 (stereo unspecified)	135*	-51	-6	101*	155*	-2	105*	135*
CC(Nc1cccc(C(=O)NC2CC2)c1)c1nnc(-c2ccccc2)o1 (stereo unspecified)	nt	nt	nt	0	nt	nt	nt	nt
COc1ccc(C(=O)CSc2nc(C(C)(C)C)nc3ccccc23)cc1	6	7	2	2	1	7	nt	nt
O=C1C=C(NNC(=O)c2cccnc2)CC(c2ccco2)C1 (stereo unspecified)	49*	-17	-2	120*	54*	12	13	14
CCN1CCc2c(OCC(=O)N3N=C(c4cccs4)CC3c3ccc(F)cc3)cccc2C1=O (stereo unspecified)	2	5	-5	10	2	-19	nt	nt
NS(=O)(=O)c1ccc(CNC(=O)c2cc(-c3cccnc3)nc3ccc(Cl)cc23)cc1	-6	nt	nt	1	0	nt	nt	nt
COc1ccc(CC(=O)Nc2cccc(C(=O)Nc3cccc(C)c3)c2)cc1	6	-34	-1	6	118*	-8	1	5
Nc1ccc2c(c1)C/C(=C/c1ccco1)C2=O	60*	-83	-3	25	105*	37	97*	106*
Cc1oc(-c2cccs2)nc1CN1CCN(C(C)C)C(CCO)C1 (stereo unspecified)	5	-29	-2	-4	49*	5	5	-1
Cc1ccc(CNC(=O)CC(C)S(=O)(=O)c2ccc3c(c2)NC(=O)CS3)o1 (stereo unspecified)	85*	nt	nt	46*	86*	nt	8	-9
Cc1ccc(C(=O)COC(=O)CCNS(=O)(=O)c2ccccc2F)cc1	nt	nt	nt	2	nt	nt	nt	nt
CCOc1cccc(/C=C2/NC(=O)N(CC(=O)Nc3cccc(C)c3)C2=O)c1O	1	-3	1	10	-6	1	nt	nt
Cc1ccc(C(=O)NCC(C)NC(=O)c2ccc(C)c(C)c2)cc1C (stereo unspecified)	0	nt	nt	3	2	nt	nt	nt
COc1ccccc1N(CC(=O)NCc1ccco1)S(=O)(=O)c1ccc(C)cc1	11	nt	nt	-1	47*	nt	33*	79*
N#Cc1c(=O)c2nc(NCc3ccccc3)ncc2n2ccccc12	44*	-9	5	20	53*	35	32*	43*
SMILES	Bcl-xL primary	Mcl1-Bid inh	Bim-Mcl-1	GLD-1 RNA inh	MCL1 BIM primary	Mcl1-Noxa inh	BCLXL inh confirm	MCL1 inh confirm
CCn1cc(CN2CCCC(CO)(Cc3cccc(Cl)c3)C2)cn1 (stereo unspecified)	7	-47	-1	3	7	3	nt	nt
C=CCN=c1scc(-c2ccco2)n1/N=C/c1ccc(O)c(O)c1O	14	-94	nt	1	50*	84*	29	78*
C/C(=N\NC(=O)c1nnn(-c2nonc2N)c1-c1ccc2c(c1)OCO2)c1ccc(C)cc1	0	nt	nt	-2	3	nt	nt	nt
O=C(O)C1Nc2c(Cl)cc(Cl)cc2C2C=CCC12 (stereo unspecified)	85*	nt	nt	2	105*	nt	52*	91*
O=C(CCCN1C(=O)/C(=C/c2ccco2)SC1=S)Nc1cccc(C(=O)O)c1	28	-34	nt	3	60*	15	29	39
O=C(O)CCC(=O)OCCCc1cc2ccccc2c(=O)o1	nt	nt	nt	4	nt	nt	nt	nt
CCOc1ccc(CN2CCC(n3nccc3NC(=O)c3ccccc3OC)CC2)cc1	7	nt	nt	2	6	nt	nt	nt
CCC(=O)Nc1ccc(C(=O)COC(=O)c2nc3nccc(C)n3n2)cc1	3	nt	nt	8	54*	nt	1	52*
O=C(Nc1ccccc1)Nc1nc(-c2ccccc2)cs1	0	-27	nt	3	-2	-6	nt	nt
Cc1ccc(N2C(=O)C3C4C=CC(CC4)C3C2=O)cc1[N+](=O)[O-] (stereo unspecified)	-6	nt	nt	1	-4	nt	nt	nt
N=C1/C(=C\c2coc3ccccc3c2=O)C(=O)N=C2SC=CN12	55*	-79	nt	51*	60*	6	61*	70*
COC(=O)c1ccccc1NC(=O)C/C(C)=N/NC(=O)Cc1ccc(Cl)cc1	4	nt	nt	-4	53*	nt	-1	25
CCCCn1c(N)c(N(CCOC)C(=O)c2cc(CC)c(C)s2)c(=O)[nH]c1=O	-2	nt	nt	1	-4	nt	nt	nt
CC1(C(=O)N(CC(=O)NC2CCCC2)Cc2ccccc2)CC(=O)N=C2C=CC=CN21 (stereo unspecified)	3	nt	nt	9	9	nt	nt	nt
C=CC(C)(O)CCCC(C)CCCC(C)CCCC(C)C (stereo unspecified)	5	nt	nt	4	-5	nt	nt	nt
CCOC(=O)CSc1nc(N2CCOCC2)c2c(c1C#N)CC(C)(C)N(C)C2	59*	-16	4	73*	56*	-3	8	13
O=C(NC[C@@H]1CCCO1)c1cccc2c1C(=O)c1ccc(N3CCOCC3)cc1S2(=O)=O	nt	nt	nt	3	nt	nt	nt	nt
Cc1nc2ccccc2c(=O)n1/N=C/c1ccc(O)c(O)c1O	22	nt	nt	7	69*	nt	26	67*
CCCCN1CC(=O)N2[C@H]3c4ccc(OC)cc4OC[C@@H]3[C@H](c3ccccc3)[C@]2(C)C1=O	10	nt	nt	28	12	nt	nt	nt
C/C(=N\O)c1ccc2c(c1)OCCO2	6	-23	0	-1	1	0	nt	nt
CCN1CCc2c(sc(NC(=O)c3ccc(S(=O)(=O)N4CCCCCC4)cc3)c2C(=O)NC)C1	-6	nt	nt	-16	-3	nt	nt	nt

Screens deposited in PubChem by several laboratories.
